How the values were obtained:
Assay in all cases: protein-binding microarray (PBM); PBM: ~300 nM protein, 6 mM HEPES pH 7.8, 80 mM KCl, 0.5 mM EDTA, 0.5 mM EGTA, 6% glycerol, 35 ng/ul poly-dIdC, 1% milk, 1 h, room temperature; Ap Aiptasia and Nv Nematostella (sea anemones) / Co Capsaspora / Aq Amphimedon (sponge) / Dm Drosophila / Hu human; RHD is the Rel homology domain; high values mean tight binding
Conditions in all cases: dsDNA, one strand shown
[1] = target: T1, GST-Ap-NF-kB RHD (Exaiptasia pallida (Aiptasia), UniProt A0A913YAJ5 2-422)
T1 sequence: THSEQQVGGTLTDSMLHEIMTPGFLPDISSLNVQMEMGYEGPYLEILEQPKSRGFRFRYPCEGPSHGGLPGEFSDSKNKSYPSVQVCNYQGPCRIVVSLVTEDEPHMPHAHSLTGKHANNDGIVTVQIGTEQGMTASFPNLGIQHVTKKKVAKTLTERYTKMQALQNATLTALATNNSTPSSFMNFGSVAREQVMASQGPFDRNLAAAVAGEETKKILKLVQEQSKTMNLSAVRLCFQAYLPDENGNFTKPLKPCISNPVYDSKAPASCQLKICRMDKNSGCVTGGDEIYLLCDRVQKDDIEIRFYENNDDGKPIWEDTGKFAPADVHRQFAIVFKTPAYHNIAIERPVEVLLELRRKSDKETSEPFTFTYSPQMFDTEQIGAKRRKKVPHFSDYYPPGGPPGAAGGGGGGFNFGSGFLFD

[2] = target: T2, GST-Nv-NF-kB (Cys allele) (Nematostella vectensis, UniProt E5G601 2-411)
T2 sequence: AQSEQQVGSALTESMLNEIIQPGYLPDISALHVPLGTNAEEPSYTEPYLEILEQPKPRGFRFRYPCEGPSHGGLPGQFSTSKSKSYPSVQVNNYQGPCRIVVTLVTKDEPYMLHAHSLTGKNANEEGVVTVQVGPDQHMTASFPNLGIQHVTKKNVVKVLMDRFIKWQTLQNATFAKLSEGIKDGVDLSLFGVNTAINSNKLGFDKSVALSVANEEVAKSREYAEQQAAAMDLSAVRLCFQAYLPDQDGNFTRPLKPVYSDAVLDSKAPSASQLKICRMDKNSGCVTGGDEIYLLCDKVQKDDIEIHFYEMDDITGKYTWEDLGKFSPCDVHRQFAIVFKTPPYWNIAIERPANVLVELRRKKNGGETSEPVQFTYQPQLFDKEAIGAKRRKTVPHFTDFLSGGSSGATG

[3] = target: T3, GST-Dm-Relish (Drosophila melanogaster, UniProt Q94527 99-473)
T3 sequence: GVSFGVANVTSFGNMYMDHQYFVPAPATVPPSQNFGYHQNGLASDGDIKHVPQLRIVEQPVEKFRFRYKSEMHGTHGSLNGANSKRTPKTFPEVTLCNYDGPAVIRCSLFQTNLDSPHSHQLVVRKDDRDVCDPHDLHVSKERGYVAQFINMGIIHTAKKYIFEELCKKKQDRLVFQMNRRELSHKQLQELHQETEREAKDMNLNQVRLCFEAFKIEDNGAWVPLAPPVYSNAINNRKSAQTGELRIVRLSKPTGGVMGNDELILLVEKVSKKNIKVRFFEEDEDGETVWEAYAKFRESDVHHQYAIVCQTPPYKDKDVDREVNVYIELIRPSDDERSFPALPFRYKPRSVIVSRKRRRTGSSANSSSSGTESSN

[4] = target: T4, GST-Aq-NF-kB (Amphimedon queenslandica, UniProt A9Y5G7 2-389)
T4 sequence: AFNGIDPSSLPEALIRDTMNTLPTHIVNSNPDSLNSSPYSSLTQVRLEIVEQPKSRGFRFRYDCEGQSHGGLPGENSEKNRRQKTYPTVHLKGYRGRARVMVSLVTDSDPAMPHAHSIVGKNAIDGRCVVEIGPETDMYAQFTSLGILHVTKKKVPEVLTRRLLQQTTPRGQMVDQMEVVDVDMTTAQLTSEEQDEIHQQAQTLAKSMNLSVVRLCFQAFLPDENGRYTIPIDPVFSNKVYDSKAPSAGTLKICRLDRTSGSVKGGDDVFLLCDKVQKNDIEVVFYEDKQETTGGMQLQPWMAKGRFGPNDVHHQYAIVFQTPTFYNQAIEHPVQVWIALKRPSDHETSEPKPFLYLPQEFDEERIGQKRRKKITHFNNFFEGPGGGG

## CCGATTAACATCAGGGCAAACCCTGATGTTAATCGGGTCTTGATTCGCTTGACGCTGCTG
[1]
  binding signal: 1.34 z-score
[2]
  binding signal: 1.88 z-score
[3]
  binding signal: 1.14 z-score
[4]
  binding signal: 4.6 z-score

## CCGATTAACATCAGGTAATTCCATGATGTTAATCGGGTCTTGATTCGCTTGACGCTGCTG
[1]
  binding signal: 1.26 z-score
[2]
  binding signal: 1.89 z-score
[3]
  binding signal: 4.41 z-score
[4]
  binding signal: 3.06 z-score

## CCGATTAACATCAGGTATTTTTATGATGTTAATCGGGTCTTGATTCGCTTGACGCTGCTG
[1]
  binding signal: 1.27 z-score
[2]
  binding signal: 2.01 z-score
[3]
  binding signal: 3.8 z-score
[4]
  binding signal: 2.77 z-score

## CCGATTAACATCAGGAAAACCCATGATGTTAATCGGGTCTTGATTCGCTTGACGCTGCTG
[1]
  binding signal: 2.63 z-score
[2]
  binding signal: 2.25 z-score
[3]
  binding signal: 4.78 z-score
[4]
  binding signal: 4.02 z-score

## CCGATTAACATCACGGGACTTCCTGATGTTAATCGGGTCTTGATTCGCTTGACGCTGCTG
[1]
  binding signal: 5.89 z-score
[2]
  binding signal: 6.03 z-score
[3]
  binding signal: 7.87 z-score
[4]
  binding signal: 6.21 z-score

## CCGATTAACATCAGGGAAGCACCTGATGTTAATCGGGTCTTGATTCGCTTGACGCTGCTG
[1]
  binding signal: 4.67 z-score
[2]
  binding signal: 5.46 z-score
[3]
  binding signal: 9.38 z-score
[4]
  binding signal: 6.3 z-score

## CCGATTAACATCAGGTAATCACCTGATGTTAATCGGGTCTTGATTCGCTTGACGCTGCTG
[1]
  binding signal: 1.18 z-score
[2]
  binding signal: 2.2 z-score
[3]
  binding signal: 5.6 z-score
[4]
  binding signal: 4.04 z-score

## CCGATTAACATCAGAAAAAACCCTGATGTTAATCGGGTCTTGATTCGCTTGACGCTGCTG
[1]
  binding signal: 3.95 z-score
[2]
  binding signal: 4.93 z-score
[3]
  binding signal: 6.15 z-score
[4]
  binding signal: 6.47 z-score

## CCGATTAACATCAGGGGTTCCACTGATGTTAATCGGGTCTTGATTCGCTTGACGCTGCTG
[1]
  binding signal: 2.77 z-score
[2]
  binding signal: 2.46 z-score
[3]
  binding signal: 5.79 z-score
[4]
  binding signal: 3.97 z-score

## CCGATTAACATCAGAAATTTACCTGATGTTAATCGGGTCTTGATTCGCTTGACGCTGCTG
[1]
  binding signal: 1.1 z-score
[2]
  binding signal: 2.05 z-score
[3]
  binding signal: 2.77 z-score
[4]
  binding signal: 2.09 z-score

## CCGATTAACATCAGGACTATCCCTGATGTTAATCGGGTCTTGATTCGCTTGACGCTGCTG
[1]
  binding signal: 1.82 z-score
[2]
  binding signal: 2.61 z-score
[3]
  binding signal: 1.48 z-score
[4]
  binding signal: 5.97 z-score

## CCGATTAACATCAGGGAGAGCCCTGATGTTAATCGGGTCTTGATTCGCTTGACGCTGCTG
[1]
  binding signal: 3.06 z-score
[2]
  binding signal: 3.59 z-score
[3]
  binding signal: 1.82 z-score
[4]
  binding signal: 6.26 z-score

## CCGATTAACATCAGGGACTCACCTGATGTTAATCGGGTCTTGATTCGCTTGACGCTGCTG
[1]
  binding signal: 3.77 z-score
[2]
  binding signal: 3.19 z-score
[3]
  binding signal: 7.74 z-score
[4]
  binding signal: 4.68 z-score

## CCGATTAACATCAGGGATTTACCTGATGTTAATCGGGTCTTGATTCGCTTGACGCTGCTG
[1]
  binding signal: 4.76 z-score
[2]
  binding signal: 5.65 z-score
[3]
  binding signal: 9.23 z-score
[4]
  binding signal: 6.8 z-score

## CCGATTAACATCAGGGATTCCAATGATGTTAATCGGGTCTTGATTCGCTTGACGCTGCTG
[1]
  binding signal: 1.68 z-score
[2]
  binding signal: 1 z-score
[3]
  binding signal: 5.16 z-score
[4]
  binding signal: 1.78 z-score

## CCGATTAACATCAGAAATCCCGATGATGTTAATCGGGTCTTGATTCGCTTGACGCTGCTG
[1]
  binding signal: 3.14 z-score
[2]
  binding signal: 2.98 z-score
[3]
  binding signal: 3.98 z-score
[4]
  binding signal: 2.24 z-score

From publication PMC5700166
